# Source: PubChem (National Center for Advancing Translational Sciences (NCATS))
# This is a sample that favours compounds with a hit; in the whole collection about 3.3% have one here.
# RE007 growth inh – less growth of the S. pombe RE007 Vpr strain; hit rate 0.21% among 360,000; Potency, µM (titrated, usually from 92.2 µM), without a hit: at the highest dose activity change, negative = less growth, actives largely listed as inhibitors; S. pombe RE007 Vpr strain, BacTiter-Glo ATP luminescence, 24 h; AID 651644; active means well fitted falling curve with a large enough effect; inconclusive means small, poorly fitted or top-dose-only effect; inactive means no such curve, though single readings can be large or run the other way; further: on the % scale 0 is the no-effect control and ±100 the full control effect; nearly all actives have a fitted effect of over 50% in size
#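 Fission yeast RE007 carrying one integrated HIV-1 vpr copy, seeded at OD 0.01 in PMG+AL medium with 23 nL pinned compound. Grown 24 h at 30 degrees; viability read by BacTiter-Glo luminescence after 5 min.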
# TbPYK inhibitor – T. brucei pyruvate kinase inhibition. Q57TT1. TbPYK enzyme, Kinase-Glo Plus ATP luminescence, 45 min. Potency, µM (doses to about 76.8 µM), without a hit: at the top dose activity, negative = inhibition, usual class: inhibitors. hit rate 0.12% among 410,000; further: on the % scale 0 is the no-effect control and ±100 the full control effect; nearly all actives have a fitted effect of over 50% in size
#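 T. brucei PYK with substrate was exposed to pin-transferred compounds across a concentration series, then started with 130 uM ADP (final). After 45 min at room temperature, Kinase-Glo Plus luminescence was read, normalized and curve-fitted.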
# LmPK inh – blocks Leishmania mexicana pyruvate kinase activity | Q27686 | purified LmPK, Kinase-Glo ATP luminescence, 1 h | Potency, µM (highest dose often 57.5 µM), inactives show at the top dose activity change, negative = inhibition, actives largely listed as inhibitors | hit rate 0.37% among 290,000 | AID 1721; further: on the % scale 0 is the no-effect control and ±100 the full control effect
# Target sequence (Q27686 whole entry, looked up): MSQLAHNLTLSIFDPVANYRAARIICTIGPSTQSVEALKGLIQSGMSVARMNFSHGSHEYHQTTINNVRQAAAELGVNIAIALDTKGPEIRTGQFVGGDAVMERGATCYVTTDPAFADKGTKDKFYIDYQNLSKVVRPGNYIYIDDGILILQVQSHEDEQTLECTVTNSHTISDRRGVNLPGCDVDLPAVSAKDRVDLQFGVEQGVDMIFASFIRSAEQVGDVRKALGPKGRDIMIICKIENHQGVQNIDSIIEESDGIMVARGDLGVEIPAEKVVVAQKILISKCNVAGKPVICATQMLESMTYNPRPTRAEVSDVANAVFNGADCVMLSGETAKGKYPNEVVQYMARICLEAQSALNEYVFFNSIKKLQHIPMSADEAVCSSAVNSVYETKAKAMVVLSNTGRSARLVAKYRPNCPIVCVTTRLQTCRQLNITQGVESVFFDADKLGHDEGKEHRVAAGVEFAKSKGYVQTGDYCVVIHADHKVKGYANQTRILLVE
#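 qHTS format; LmPK 0.1 nM; substrates PEP 0.5 mM and ADP 0.1 mM. One-hour room-temperature incubation, then coupled luciferase luminescence; 0.5 nM enzyme wells mark activation.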
# NS1 function inh – inhibitors of influenza NS1 protein function. Potency, µM (titrated, usually from 46.1 µM), for the others: top-dose activity, positive = more growth. AID 2326. hit rate 0.4% among 270,000; calls by dose curve; further: actives are rising curves; nearly all actives have a fitted effect of over 50% in size
#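 S. cerevisiae expressing influenza A NS1, grown in glucose, washed, then diluted 1:100 into pH 6.0 -URA galactose medium with 23 nl compound. Growth recovery read as OD600; NS1-free strain serves as control.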
# SARS PLP yeast – SARS-CoV PLP inhibition in yeast; S. cerevisiae expressing SARS-CoV PLpro, growth rescue; Potency, µM (series often up to 32.9 µM), for the others: at the top dose activity, positive = growth rescue, usual class: activators; hit rate 0.19% among 330,000; AID 485353; calls by dose curve; further: 0% is about no effect; nearly all actives have a fitted effect of over 55% in size
# Sm TGR block – blocks Schistosoma mansoni thioredoxin glutathione reductase; hit rate 3% among 360,000; purified TGR, DTNB reduction, TNB absorbance 405 nm; Q962Y6; AID 485364; Potency, µM (series often up to 114 µM), for inactives: at the highest dose activity change, negative = inhibition, most hits filed as inhibitors; further: on the % scale 0 is the no-effect control and ±100 the full control effect; nearly all actives have a fitted effect of over 60% in size
#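 TGR 20 nM + NADPH 100 uM (dispensed conc.), cpd preinc 15 min RT; start with NADPH (500 uM addition) then DTNB (15 mM addition). Kinetic TNB absorbance, 405 nm filter. Four-parameter Hill fit across titration.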
# * = called active by the depositor; ? = inconclusive; nt = no result given. Unless noted, the call rests on the fitted dose curve; in most records, active means well fitted curve in the direction sought with a large enough effect; inconclusive means small, poorly fitted or top-dose-only effect, or another doubt; inactive means no such curve, though single readings can be large; an effect the other way counts as inactive or inconclusive. Potency means the concentration at half of the fitted maximal effect.
SMILES,RE007 growth inh,TbPYK inhibitor,LmPK inh,NS1 function inh,SARS PLP yeast,Sm TGR block
CC(=O)OCC1=C(C(=O)O)N2C(=O)C(NC(=O)c3ccc(COc4cccc(Cl)c4Cl)o3)C2SC1 (stereo unspecified),-15%,-7%,2%,nt,3%,20µM*
COc1ccc(C(=O)NCS(=O)(=O)c2ccc(C)cc2)cc1,10%,-5%,0%,-6%,-8%,11µM*
CC1(C)CC(=O)C(N=Nc2ccc(S(=O)(=O)N3CCOCC3)cc2)=C(O)C1,-9%,-7%,-3%,12%,2%,40µM*
COc1ccc(NC(=O)C2C3C=CC(O3)C2C(=O)O)cc1 (stereo unspecified),-5%,1%,-2%,5%,-20%,45µM*
O=C(CSc1nc2ccccc2[nH]1)NCc1ccco1,-1%,1%,0%,-14%,-3%,0%
CC(C)(C)c1ccc(OCC(=O)N(Cc2ccco2)Cc2ccccc2F)cc1,nt,0%,nt,nt,nt,1%
c1ccc(Oc2c3ccccc3nc3ccccc23)cc1,-3%,-1%,2%,-87%,-3%,5µM*
Cc1cc(C)cc(NS(=O)(=O)c2ccc(-c3cc(C)no3)cc2)c1,nt,3%,nt,nt,nt,5%
CS(=O)(=O)O[C@H]1CN2CCC1CC2,nt,nt,nt,-4%,nt,nt
Cc1cccc(Nc2nn3c(=O)c4ccccc4nc3s2)c1,-2%,4%,4%,7%,3%,-1%
O=C1C(C2=C(O)c3ccccc3C2=O)=Nc2ccccc21,?,?,18µM*,-34%,-15%,?
COc1ccc(CNCc2ccc3c(c2)n(C)c(=O)n3C)cc1,nt,5%,nt,nt,nt,2%
CCC(C)(C)n1nnnc1C(c1ccc(O)c(OC)c1)N1CCN(c2nc3ccccc3s2)CC1 (stereo unspecified),-3%,-17%,6%,-30%,-3%,0.71µM*
O=C1CC(c2nc3ccccc3n2CCCCOc2ccccc2)CN1c1ccccc1Cl (stereo unspecified),nt,1%,nt,nt,nt,-2%
O=C(CSc1cccc[n+]1[O-])c1ccccc1Br,22µM*,2%,4%,nt,-11%,0%
CC(C)(C)c1ccc(-c2nc(S(=O)(=O)c3ccccc3)c(N3CCOCC3)o2)cc1,nt,11%,nt,nt,nt,5%
CCCNC(=O)c1ccc(-c2nc(CS(=O)(=O)c3ccc(C)cc3)c(C)o2)cc1,nt,-1%,nt,nt,nt,40µM*
COCCOC(=O)/C(=C\c1cc(C(C)(C)C)c(O)c(C(C)(C)C)c1)C(C)=O,-5%,1%,-2%,-65%,-7%,40µM*
Nc1ncnc2c([C@@H]3O[C@@H](CO)[C@H](O)[C@@H]3O)nsc12,nt,nt,nt,-4%,nt,nt
COC(=O)C1=C2SCC(=O)N2C(N)=C(C#N)C1,23%,4%,1%,5%,1%,0%
Cc1ccc(N=N/C(=C\O)C(=O)c2ccncc2)cc1,20µM*,0%,10%,-40%,-12%,-17%
CCC(=O)OCCNc1cc(Sc2nc3ccccc3s2)c2nonc2c1[N+](=O)[O-],?,-4%,-18%,-209%,-32%,0.25µM*
COc1ccc(CNC(=O)Cn2ccc3cc(S(=O)(=O)N4CCCCCC4)ccc32)cc1OC,nt,6%,nt,nt,nt,0%
COCCCNC(=O)c1ccc(N(C)S(C)(=O)=O)cc1,1%,3%,-4%,5%,8%,28µM*
Cc1cc(=O)[nH]c2nnc(SCc3cccc(C(F)(F)F)c3)n12,nt,6%,nt,nt,nt,0%
SMILES,RE007 growth inh,TbPYK inhibitor,LmPK inh,NS1 function inh,SARS PLP yeast,Sm TGR block
N#C/C(=C(/O)C(Cl)(Cl)Cl)c1nc2ccccc2[nH]1,18%,-2%,-12%,-2%,-2%,4µM*
O=C(Nc1ccc(-c2nc3ccccc3o2)cc1)C1CCCO1 (stereo unspecified),?,-25%,16µM*,-7%,-15%,2%
Cc1sc(NC(=O)c2ccco2)c(C(c2cccnc2)N2CCN(C)CC2)c1C (stereo unspecified),-29%,-7%,6%,-11%,-3%,35µM*
CC(C)(C)NC(=O)CCCCCCCC(=O)NC(C)(C)C,9%,1%,-1%,6%,1%,0%
COc1ccc(NC(=O)c2cnc[nH]2)cc1,nt,-13%,nt,nt,nt,4%
COc1ccc(-c2ccc(CNc3ccc4[nH]c(=O)[nH]c4c3)o2)cc1Cl,nt,0%,nt,nt,nt,-12%
FC(F)(F)c1ccc(Cl)c(-n2c(-c3cc(-c4ccco4)[nH]n3)n[nH]c2=S)c1,-5%,?,-4%,16%,2%,-34%
Cc1ccc(/C=C/C(=O)NCc2ccc(S(N)(=O)=O)cc2)o1,-6%,10µM*,-2%,6%,0%,nt
O=C(O)c1ccc(N/N=C/c2ccc(-c3ccc(Br)cc3)o2)cc1,?,-5%,-3%,-6%,-1%,-2%
Clc1ccc(C2Nc3cccc4cccc(c34)N2)c(Cl)c1,-17%,-2%,nt,nt,nt,nt
CC1=C(C#N)C(=O)NC(=O)/C1=C/c1ccc(-c2ccc(S(N)(=O)=O)cc2)o1,4%,?,0%,nt,9%,8.9µM*
O=c1[nH]c(/C=C/c2ccc(Br)cc2)nc2ccccc12,2%,-23%,2%,-2%,0%,-15%
Cc1ccc(N2C(=O)C3C(C2=O)C(C(=O)c2ccc(Cl)cc2)N2CCCC32)cc1 (stereo unspecified),-19%,3%,8%,-4%,0%,28µM*
CCCCN(CC)C(=O)c1ccc2c(c1)NC(=O)c1ccccc1S2,nt,2%,nt,nt,nt,0%
